aSyn rescue: rescues yeast growth from alpha-synuclein toxicity; Yeast expressing alpha-synuclein, growth rescue, BacTiter-Glo, 24 h; Potency, µM (top dose mostly 46.1 µM), most hits filed as activators; 370,000 compounds, 0.14% hits; note: nearly all actives have a fitted effect of over 65% in size
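Screening used galactose-induced yeast with toxic alpha-synuclein levels, exposed to compound for 24 hr at 30 deg C. Cell growth, read with BacTiter-Glo luminescence, gave the measured signal.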
FUS yeast rescue: suppressors of FUS proteinopathy in yeast; S. cerevisiae FUS-expressing, growth rescue, OD600, 24 h; Potency, µM (highest dose often 76.6 µM), hits mostly activators; 390,000 compounds, 0.24% hits; AID 1347120; note: nearly all actives have a fitted effect of over 55% in size
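Yeast expressing FUS under galactose induction, OD 0.005 in 2% galactose medium; compounds in a dilution series, 24 h at 30C. Growth rescue by absorbance at 600 nm; CP55940 positive control, DMSO negative.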
Mito fusion yeast: inhibitors of mitochondrial division or activators of mitochondrial fusion. Potency, µM (top dose mostly 46.1 µM), most hits filed as activators. S. cerevisiae fusion-defective mutant growth rescue, CellTiterGlo 48 h. AID 485298. 320,000 compounds, 0.23% hits; note: nearly all actives have a fitted effect of over 45% in size
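Luminescent cell viability in 1536-well qHTS format served as the measure of rescued growth in ts fusion-mutant S. cerevisiae cultured on non-fermentable YPEG for 48 hours at 37C.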
Abeta rescue: A-beta toxicity reversal in yeast. AID 1347071. Potency, µM (titrated, usually from 46.1 µM), usual class: activators. yeast expressing A-beta42, growth rescue, OD600, 48 h; response scale: 0% DMSO, 100% iron-clioquinol control. 410,000 compounds, 0.063% hits; note: nearly all actives have a fitted effect of over 55% in size
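Yeast growth medium received pinned compounds, then yeast cells expressing toxic A-beta were added; plates incubated at 30 C for 48 hr. Growth read as absorbance at 600 nm, normalized to DMSO and equimolar FeCl3 plus clioquinol controls.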
TDP43 rescue: inhibitors of TDP-43 toxicity in yeast | TDP-43 expressing yeast growth rescue, BacTiter-Glo, 24 h | Potency, µM (titrated, usually from 46.1 µM), hits mostly activators | 410,000 compounds, 1.8% hits; note: nearly all actives have a fitted effect of over 50% in size
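Galactose-induced TDP-43 yeast, OD600=0.02, compound pinned; 24 hr, 30 deg C; BacTiter-Glo luminescence for growth. Inhibitors of TDP-43 toxicity read as activators.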
Numbers stand for hits; - = inactive; ? = inconclusive; . = no result shown; [ ] = remark or other dose. The list is not random: actives were taken first. Their share in the collection is about 2.2%. Calls come from the whole dose curve; as a rule, active = well fitted curve in the direction sought with a large enough effect; inconclusive = small, poorly fitted or top-dose-only effect, or another doubt; inactive = no such curve, though single readings can be large; an effect the other way counts as inactive or inconclusive.

SMILES	aSyn rescue	FUS yeast rescue	Mito fusion yeast	Abeta rescue	TDP43 rescue
Cc1ccc(Cl)cc1NC(=O)C1CCCN(S(=O)(=O)c2cccc3cccnc23)C1 (configuration not stated)	.	-	.	-	?
Cc1cc(C)nc(N(C#N)CCOc2ccc(Cl)cc2)n1	-	-	-	-	18µM
Cc1cc(C)cc(NC(=O)C2CCN(S(=O)(=O)c3c(C)noc3/C=C/c3ccco3)CC2)c1	.	-	.	-	-
COC(=O)[C@]12C[C@H](CC(=O)NCc3cccc(C(F)(F)F)c3)C(=O)N(Cc3ccc(Cl)cc3Cl)C1=C[C@H](C(C)(C)C)O[C@@H]2C	.	13µM	.	.	.
CC(=O)n1c2c(c3ccccc31)OC(N)=C(C#N)C2c1ccc(C(C)C)cc1 (configuration not stated)	20µM	-	-	-	-
Cc1ccc(CS(=O)(=O)Cc2ccc(C(=O)NC3CCCC3)o2)cc1	-	-	-	-	-
CN(CC(=O)Nc1cccc(F)c1)C(=O)/C=C/c1cc(Br)ccc1OC(F)F	-	-	?	-	20µM
COc1cccc(CN2c3ccc(Br)cc3C(=O)CS2(=O)=O)c1	-	?	-	-	15.8µM
CC(C)(C)OC(=O)N1CCC(N[C@@H](Cc2c[nH]c3ccccc23)C(=O)NCCc2c[nH]c3ccccc23)(C(=O)NC2CCCCC2)CC1	.	20µM	.	.	.
CCOC(=O)[C@]12CCC=C1N(Cc1ccc3c(c1)OCO3)C(=O)[C@H](CC(=O)NCCc1ccccc1OC)C2	-	-	.	-	-
CCOCCOC(=O)c1ccc(NC(=O)/C=C/c2ccc(OC)c(OC)c2)cc1	.	-	.	-	-
CCc1ccc(N2CC(c3nc4ccccc4n3Cc3ccccc3C)CC2=O)cc1 (configuration not stated)	.	?	.	-	28.2µM
CCOC(=O)/C=C/C(=O)Nc1ccc(Oc2ccccc2)cc1	-	-	-	-	18µM
CCc1cccc(NC(=O)C(CC(C)C)NS(=O)(=O)c2ccc3c(c2)oc(=O)n3C)c1 (configuration not stated)	.	-	.	-	-
CSc1ccc(/C=C2\C=Cc3cc([N+](=O)[O-])ccc32)cc1	-	.	.	.	.
CCOc1nc(Nc2ccc(Cl)cc2)nc(OCC)n1	-	-	-	-	11µM
CCCS(=O)(=O)c1nnnn1-c1cccc(OC)c1	-	-	-	-	11µM
Cc1cc(C(=O)C(C)Sc2cccc[n+]2[O-])c(C)n1-c1ccc(Cl)cc1 (configuration not stated)	2.82µM	-	-	-	?
Cc1nn(CC(=O)Nc2ccc3c(c2)OCCO3)c(C)c1[N+](=O)[O-]	-	-	.	-	6.31µM
CCN1CCN(S(=O)(=O)c2ccc(Cl)c(C(=O)NCc3ccco3)c2)CC1	-	-	-	-	-
COc1ccc(Cl)cc1NC(=O)C(=O)NCc1ccc(Cl)cc1	.	-	.	-	-
CN(C)C(=O)c1cccc(-c2cnc3c(NC=O)cc(-c4cccc(C(F)(F)F)c4)cn23)c1	-	28.2µM	.	-	-
CCOC(=O)/C(=C\c1cccnc1)C(=O)c1cc(C(C)=O)c(Nc2ccccc2)s1	-	.	-	-	3.16µM
CCc1cc(C(=O)c2ccccc2)c(N)s1	-	-	-	-	11µM
O=C(O)CC1(CC(=O)Nc2ccc3sccc3c2)CCCCC1	-	-	-	-	7.9µM
SMILES	aSyn rescue	FUS yeast rescue	Mito fusion yeast	Abeta rescue	TDP43 rescue
Cc1cccc(S(=O)(=O)NC(=O)C2(C)CCN2C(=O)c2ccccc2CCc2ccccc2)c1 (configuration not stated)	-	-	.	-	15.8µM
CCN(CC)CCCNC(=O)C1CCN(S(=O)(=O)CC)CC1	.	-	.	-	-
Cc1ccc(CSc2cn(CC(=O)N3CCCCCC3)c3ccccc23)cc1	.	-	.	-	-
Cc1cc(C)nc(SCC2COc3ccccc3O2)n1 (configuration not stated)	-	-	-	-	14µM
CNc1ccc(C=O)cc1Br	-	.	.	.	.
Cc1cccc(Nc2nc(N)c([N+](=O)[O-])c(N3CCC(C)CC3)n2)c1	-	-	-	-	25µM
CCOc1ccccc1NC(=O)CN1C(=O)COc2ccc(C)cc21	-	-	-	-	11.2µM
C[C@@H](NC(=O)c1ncn(Cc2ccccc2)c1C(=O)N[C@H](C)c1ccccc1)c1ccccc1	-	-	-	-	-
COc1ccc(Cl)c2sc(N3CCN(C(=O)c4ccco4)CC3)nc12	-	-	-	-	18µM
CCN(CC)S(=O)(=O)c1cccc(C(=O)NC(C(=O)NNC(=O)c2ccccc2F)C(C)C)c1 (configuration not stated)	-	.	.	-	-
N/C(=N\OC(=O)c1ccccc1Cl)c1ccccn1	-	-	-	-	-
Cc1cccc(N2CCN(C(=O)C3CCCN(C(=O)c4cc5sccc5n4C)C3)CC2)c1C (configuration not stated)	.	?	.	-	-
CSc1nc(N)nc(-c2cccs2)c1C#N	-	-	-	-	20µM
CCCNC(=O)c1cnn2c(C(F)F)cc(-c3ccccc3)nc12	.	-	.	-	13µM
CC1Cc2cc(S(=O)(=O)N3CCCCC3)ccc2N1C(=O)C1CCC1 (configuration not stated)	-	-	-	.	?
c1ccc(CSC2=NNC(c3ccccn3)S2)cc1 (configuration not stated)	5.6µM	-	-	-	-
CC1CCc2sc3nc(NCc4ccco4)n4ncnc4c3c2C1 (configuration not stated)	-	-	-	-	25.1µM
COCc1cccc(C2=CC(=O)C[C@H](c3ccc(OC)cc3)C2)c1	-	-	-	-	14.1µM
CCCS(=O)(=O)N1CCN(C(=O)c2ccc(-c3ccccc3)cc2)CC1	?	-	-	-	18µM
COc1ccc(Cl)cc1NC(=O)Cn1nc(Cc2ccncc2)c2ccccc2c1=O	.	-	.	-	-
Cc1ccccc1CSCCNC(=O)COc1ccc(Cl)cc1	-	-	-	-	11µM
CCOc1ccc(N2CC(c3nc4ccccc4n3CCOc3ccc(CC)cc3)CC2=O)cc1 (configuration not stated)	.	-	.	-	-
CC(=O)c1ccc(N2CCN(C(=O)c3ccc4ccccc4n3)CC2)cc1	-	-	-	-	-
CN(Cc1ccccc1)C(=O)c1ccc2c(c1)N(Cc1ccccc1F)C(=O)c1ccccc1S2(=O)=O	.	31.6µM	.	-	-
Cc1ccc(CNc2nc3ccc(Cl)cc3n3nnnc23)cc1	.	-	.	-	-
SMILES	aSyn rescue	FUS yeast rescue	Mito fusion yeast	Abeta rescue	TDP43 rescue
Cc1c(C)c2c(OCC(=O)N[C@@H](CC(C)C)C(=O)O)cc3c(c2oc1=O)CCC(C)(C)O3	-	-	-	-	-
O=[N+]([O-])c1ccc(/C=C/c2ccnc3ccccc23)c([N+](=O)[O-])c1	-	.	.	.	.
CCn1c(=O)c2cc(C(=O)N(C)c3ccc(OC)cc3OC)sc2c2ccccc21	-	2µM	-	-	-
Cc1cn(C2OC(COC(=O)c3ccccc3)C(OC(=O)c3ccccc3)C2OC(=O)c2ccccc2)c(=O)[nH]c1=O (configuration not stated)	-	25µM	-	-	-
CC1=Cc2ccccc2C(C#N)N1C(=O)c1ccccc1 (configuration not stated)	?	-	13µM	?	-[0.397 µM]
COc1ccc(C(=S)N2CCN(c3ccccc3Cl)CC2)cc1OC	-	-	-	-	11µM
COc1ccc2nc(N(Cc3cccnc3)C(=O)CCc3ccccc3)sc2c1	.	-	.	-	-

Screening data (PubChem)
